Article PMC13541613, “GHT-SELEX demonstrates unexpectedly high intrinsic sequence specificity and complex DNA binding of many human transcription factors”

Key:
Assay in all cases: HT-SELEX; 20 mM HEPES pH 7, 140 mM KCl, 5 mM NaCl, 1 mM K2HPO4, 2 mM MgSO4, 100 uM EGTA, ZnSO4, 0.1% Tween20; room temperature, 1 h; high values mean tight binding
Conditions in all cases: protein: ivt; tags: eGFP (N-terminal); dsDNA, one strand shown
ZNF721 full-length = ZNF721 full-length (Homo sapiens, UniProt Q8TF20-2 1-923)
Chain of ZNF721 full-length (Q8TF20 other isoform, or with tags, fused parts or gaps): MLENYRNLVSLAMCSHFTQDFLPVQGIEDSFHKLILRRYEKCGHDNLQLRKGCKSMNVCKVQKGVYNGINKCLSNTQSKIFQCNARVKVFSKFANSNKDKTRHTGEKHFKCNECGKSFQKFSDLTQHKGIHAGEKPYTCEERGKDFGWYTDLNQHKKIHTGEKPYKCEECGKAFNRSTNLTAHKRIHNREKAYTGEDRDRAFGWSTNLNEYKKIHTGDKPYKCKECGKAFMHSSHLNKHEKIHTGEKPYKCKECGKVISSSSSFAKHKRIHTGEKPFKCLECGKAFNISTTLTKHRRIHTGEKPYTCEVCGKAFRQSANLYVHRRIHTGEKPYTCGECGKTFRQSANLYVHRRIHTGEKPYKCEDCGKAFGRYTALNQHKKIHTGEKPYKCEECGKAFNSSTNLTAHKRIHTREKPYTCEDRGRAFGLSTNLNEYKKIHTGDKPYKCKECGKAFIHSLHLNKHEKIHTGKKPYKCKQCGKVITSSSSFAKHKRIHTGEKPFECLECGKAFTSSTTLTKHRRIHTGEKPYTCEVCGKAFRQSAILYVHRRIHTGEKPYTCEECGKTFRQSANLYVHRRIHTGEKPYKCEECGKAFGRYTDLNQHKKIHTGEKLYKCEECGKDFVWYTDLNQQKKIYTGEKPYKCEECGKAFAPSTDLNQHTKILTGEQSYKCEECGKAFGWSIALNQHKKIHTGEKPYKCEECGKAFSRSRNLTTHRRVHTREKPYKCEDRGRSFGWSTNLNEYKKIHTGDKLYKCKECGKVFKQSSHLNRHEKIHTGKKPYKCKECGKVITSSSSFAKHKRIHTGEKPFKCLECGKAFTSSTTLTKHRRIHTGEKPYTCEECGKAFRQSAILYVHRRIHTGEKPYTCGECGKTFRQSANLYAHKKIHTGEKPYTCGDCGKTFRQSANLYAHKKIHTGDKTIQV
Summary of the method: (§1)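 The binding signal is a relative k-mer count in selected reads, and higher values mean tighter binding. To obtain these reads, bead-bound tagged transcription factor (full-length or DNA-binding-domain fragment, produced in HEK293 lysate or cell-free extract) was mixed with a randomized 40-base DNA library for 1 h at room temperature in low-stringency HEPES/KCl buffer with Tween20. Bound DNA was recovered by washing and heat elution, PCR-amplified through successive cycles and sequenced on Illumina (~3 million 60 bp reads per sample).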

ZNF721 DBD1 = ZNF721 DBD1 (Homo sapiens, UniProt Q8TF20-2 29-461)
Chain of ZNF721 DBD1 (Q8TF20 17-449): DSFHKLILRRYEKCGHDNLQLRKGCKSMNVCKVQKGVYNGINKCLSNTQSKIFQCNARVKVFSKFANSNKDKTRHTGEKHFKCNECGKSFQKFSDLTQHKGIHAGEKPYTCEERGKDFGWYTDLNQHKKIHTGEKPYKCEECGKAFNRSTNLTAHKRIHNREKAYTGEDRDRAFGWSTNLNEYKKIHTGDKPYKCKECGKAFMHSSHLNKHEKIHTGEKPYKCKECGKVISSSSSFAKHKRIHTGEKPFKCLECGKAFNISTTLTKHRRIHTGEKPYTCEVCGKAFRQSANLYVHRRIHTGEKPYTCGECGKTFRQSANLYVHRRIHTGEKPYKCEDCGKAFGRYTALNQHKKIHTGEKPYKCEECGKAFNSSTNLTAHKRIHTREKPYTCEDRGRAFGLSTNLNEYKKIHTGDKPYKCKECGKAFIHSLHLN
Summary of the method: as §1

ZNF721 DBD2 = ZNF721 DBD2 (Homo sapiens, UniProt Q8TF20-2 395-923)
Chain of ZNF721 DBD2 (Q8TF20 383-911): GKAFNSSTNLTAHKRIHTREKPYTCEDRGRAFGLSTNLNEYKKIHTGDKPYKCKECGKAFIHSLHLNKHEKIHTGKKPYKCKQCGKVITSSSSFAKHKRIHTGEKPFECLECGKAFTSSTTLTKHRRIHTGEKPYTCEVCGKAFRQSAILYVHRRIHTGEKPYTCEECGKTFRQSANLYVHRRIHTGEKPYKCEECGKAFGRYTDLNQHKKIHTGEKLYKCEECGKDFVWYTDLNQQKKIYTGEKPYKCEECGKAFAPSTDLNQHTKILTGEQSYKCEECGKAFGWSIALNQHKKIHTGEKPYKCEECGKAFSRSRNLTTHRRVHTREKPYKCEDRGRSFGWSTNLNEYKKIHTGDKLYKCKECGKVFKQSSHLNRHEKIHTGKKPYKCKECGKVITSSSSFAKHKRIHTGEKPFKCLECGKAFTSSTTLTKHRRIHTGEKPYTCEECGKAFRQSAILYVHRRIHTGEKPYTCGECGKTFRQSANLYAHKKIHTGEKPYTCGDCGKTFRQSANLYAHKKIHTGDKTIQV
Summary of the method: as §1

Row | Sequence | binding signal (ZNF721 full-length) [relative 10-mer count] | binding signal (ZNF721 DBD1) [relative 10-mer count] | binding signal (ZNF721 DBD2) [relative 10-mer count]
1 | CCCAAACCCC | 0.109 | 0.00298 | 0.00168
2 | AGGGGGCGGG | 0.128 | 0.00463 | 0.0012
3 | CACCCCACCG | 0.124 | 0.00459 | 0.00372
4 | AGCGTACCCT | 0.204 | 0.0586 | 0.165
5 | CCGACCACCC | 0.119 | 0.00495 | 0.00443
6 | CTCCCCGCCC | 0.131 | 0.00583 | 0.00372
7 | AAGCGTATCC | 0.108 | 0.0756 | 0.00863
8 | ACCACCCCAC | 0.201 | 0.0072 | 0.00479
9 | CCGCCCCTCC | 0.151 | 0.00624 | 0.00312
10 | AAAACAAGCA | 0.157 | 0.00638 | 0.0831
11 | CCCCTCCGCC | 0.167 | 0.00766 | 0.003
12 | AGGTGGGGTG | 0.114 | 0.00532 | 0.00288
13 | CACCCCACAC | 0.138 | 0.0055 | 0.00875
14 | CGCCCCGCCC | 0.139 | 0.00555 | 0.00132
15 | AAAAAAAAAC | 0.134 | 0.00229 | 0.0808
16 | GCCACCCCAC | 0.129 | 0.00472 | 0.00491
17 | CCCGTCCCCC | 0.187 | 0.00771 | 0.0018
18 | CACACCCCAC | 0.123 | 0.00394 | 0.00419
19 | CACTTCATAC | 0.747 | 1 | 0.00144
20 | AAAACAGTAT | 0.105 | 0.00124 | 0.155
21 | CGTCCCCACC | 0.115 | 0.00541 | 0.00467
22 | ACGCCCCACC | 0.11 | 0.00271 | 0.00431
23 | GCATACCCTA | 0.202 | 0.0231 | 0.217
24 | AGGTGGTGGG | 0.113 | 0.00601 | 0.00587
25 | CCCTCCGCCC | 0.192 | 0.00936 | 0.00491
26 | CCCCTCCCCC | 0.337 | 0.0145 | 0.00443
27 | CCGTCCACCC | 0.103 | 0.00472 | 0.0036

Row | Sequence | binding signal (ZNF721 full-length) [relative 10-mer count] | binding signal (ZNF721 DBD1) [relative 10-mer count] | binding signal (ZNF721 DBD2) [relative 10-mer count]
28 | CCCACACCAC | 0.137 | 0.00541 | 0.00503
29 | GCCCCCCACC | 0.171 | 0.00693 | 0.00455
30 | ACGCTTCATA | 0.122 | 0.2 | 0.00108
31 | CCCCCACCAC | 0.312 | 0.0133 | 0.00707
32 | CCACCACCGC | 0.11 | 0.00482 | 0.00503
33 | CCCCCATCCC | 0.173 | 0.00638 | 0.00384
34 | GCGTACCCTA | 0.111 | 0.0263 | 0.0775
35 | CCTCCACCCC | 0.263 | 0.0117 | 0.00455
36 | CACCCCCACC | 0.308 | 0.0129 | 0.0102
37 | AAAAAGCTCA | 0.112 | 0.0408 | 0.00407
38 | AAAAAGCATC | 0.123 | 0.0262 | 0.0225
39 | CCTCCCGCCC | 0.161 | 0.00656 | 0.00264
40 | CCGCCTCCCC | 0.155 | 0.00798 | 0.00204
41 | CCCCCCCGCC | 0.204 | 0.00706 | 0.00276
42 | AGGGGGTGGG | 0.201 | 0.0107 | 0.00467
43 | CCACGCCCAC | 0.102 | 0.00514 | 0.00431
44 | GCCCCCCGCC | 0.123 | 0.00477 | 0.003
45 | CCGCCCCCCC | 0.197 | 0.00775 | 0.00192
46 | ACCACCCCCA | 0.142 | 0.00505 | 0.00204
47 | CGCCTCCCCC | 0.126 | 0.0061 | 0.00336
48 | CCCCCTACCC | 0.155 | 0.0072 | 0.003
49 | AAAAAAAGGT | 0.117 | 0.00583 | 0.0857
50 | CCGCCCCCCA | 0.141 | 0.0066 | 0.00252
51 | AGCTTTTTTC | 0.449 | 0.217 | 0.00467
52 | AGCCCACCCC | 0.12 | 0.00583 | 0.0209
53 | CCCCCCCACA | 0.124 | 0.00491 | 0.00743
54 | GTGGTGGGGA | 0.14 | 0.00674 | 0.00443
